Compounds with a hit are over-represented: about 2.6% of the library has one in this group of screens.
NTMT1 inhibitor: Primary qHTS for Inhibitors of N-terminal methyltransferase 1 (NTMT1): MTaseGlo Assay; N-terminal Xaa-Pro-Lys N-methyltransferase 1 (Homo sapiens), Q9BV86; NTMT1 MTase-Glo SAH luminescence, purified enzyme; Potency, µM (series often up to 114 µM), for inactives: at the highest dose activity change, negative = inhibition, hits mostly inhibitors; 2.5% of 59,000 active; AID 1645870, 2021;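 note: potency is the fitted concentration of half-maximal effect; plate controls were DMSO vehicle for no effect and no enzyme for full effect; nearly all actives have a fitted effect of over 65% in size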
FH mod: Identification of activators of human fumarate hydratase by quantitative high-throughput screening; Fumarate hydratase, mitochondrial (Homo sapiens), P07954; FH coupled MDH/diaphorase resazurin fluorescence, 15 min; Potency, µM (top dose mostly 79.9 µM), for the others: at the highest dose activity change, negative = inhibition, most hits filed as inhibitors; 0.22% of 54,000 active; AID 1347055, 2019; note: potency is the fitted concentration of half-maximal effect; % is set by controls: 0 for no effect and ±100 for the full control effect; the screen sought activators but most active calls are inhibition curves; nearly all actives have a fitted effect of over 45% in size
Target sequence (P07954 whole entry, looked up): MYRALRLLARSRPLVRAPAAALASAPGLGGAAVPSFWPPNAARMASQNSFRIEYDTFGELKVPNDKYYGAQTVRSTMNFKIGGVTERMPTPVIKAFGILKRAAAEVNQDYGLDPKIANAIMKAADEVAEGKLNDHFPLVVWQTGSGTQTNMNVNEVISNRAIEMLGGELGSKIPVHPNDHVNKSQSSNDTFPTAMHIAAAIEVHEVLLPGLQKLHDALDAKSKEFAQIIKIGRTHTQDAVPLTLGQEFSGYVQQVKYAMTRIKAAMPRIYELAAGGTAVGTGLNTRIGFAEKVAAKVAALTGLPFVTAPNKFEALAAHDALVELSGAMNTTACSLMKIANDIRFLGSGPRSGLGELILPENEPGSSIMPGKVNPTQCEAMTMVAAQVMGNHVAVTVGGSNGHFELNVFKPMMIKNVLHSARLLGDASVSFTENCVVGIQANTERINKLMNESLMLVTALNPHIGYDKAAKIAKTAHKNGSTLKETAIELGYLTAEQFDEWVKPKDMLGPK
DYRK1A inh: Assay for Inhibitors of Dual-Specificity Tyrosine-(Y)-Phosphorylation Regulated Kinase 1A (Kinase-Glo assay); recombinant DYRK1A, Kinase-Glo ATP depletion luminescence; shares compounds with NTMT1 inhibitor; Potency, µM (top dose mostly 76.9 µM), for inactives: at the top dose activity change, negative = inhibition, usual class: inhibitors; 80% of 100 active
CLK4 KinaseGlo: Confirmation Assay for Inhibitors of CDC-like Kinase 4 (Kinase-Glo Assay): SAR round 2 | shares compounds with NTMT1 inhibitor | recombinant Clk4, Kinase-Glo ATP luminescence, 4.5 h | Potency, µM (highest dose often 76.9 µM), inactives show at the highest dose activity, negative = inhibition, usual class: inhibitors | 90% of 90 active | AID 493204, 2011
Sfp PPTase inh: qHTS Assay for Inhibitos of Bacillus subtilis Sfp phosphopantetheinyl transferase (PPTase): Chemistry Optimization Followup. shares compounds with NTMT1 inhibitor. purified Sfp PPTase enzyme activity, qHTS. Potency, µM (doses to about 114 µM), without a hit: at the top dose activity change, negative = inhibition, most hits filed as inhibitors. 78% of 230 active
Sfp gel: qHTS Assay for Inhibitors of Bacillus subtilis Sfp phosphopantetheinyl transferase (PPTase): Gel Based Assay; shares compounds with NTMT1 inhibitor; purified Sfp PPTase, gel-based product detection; Potency, µM (series often up to 250 µM), for the others: at the top dose activity change, negative = inhibition, usual class: inhibitors; 90% of 45 active
Sfp inh SAR2: qHTS Assay for Inhibitors of Bacillus subtilis Sfp phosphopantetheinyl transferase (PPTase): SAR Round 2; Potency, µM (series often up to 57.1 µM), for the others: top-dose activity change, negative = inhibition, most hits filed as inhibitors; 87% of 230 active; purified Sfp enzyme, PPTase activity, qHTS; shares compounds with NTMT1 inhibitor
hGST A1-1 inh: qHTS Assay for Inhibitors of Bacillus subtilis Sfp phosphopantetheinyl transferase (PPTase): SAR in hGST A1-1 | 55 tested, under 10 active | hGST A1-1 enzyme activity counter-screen, qHTS | shares compounds with NTMT1 inhibitor | Potency, µM (titrated, usually from 114 µM), without a hit: at the top dose activity change, negative = inhibition, actives largely listed as inhibitors
HSD17B4 counter: Extended Characterization of HPGD Inhibitors: Counterscreen Against HSD17b4 | shares compounds with NTMT1 inhibitor | AID 743187, 2013 | 10% of 230 active | purified HSD17B4, estradiol/NAD+, NADH fluorescence | Potency, µM (top dose mostly 57.1 µM), for the others: at the top dose activity change, negative = inhibition, hits mostly inhibitors
ALDH1A1 counter: Extended Characterization of HPGD Inhibitors: Counterscreen Against ALDH1A1; Potency, µM (series often up to 57.1 µM), without a hit: at the top dose activity change, negative = inhibition, usual class: inhibitors; recombinant ALDH1A1, NADH fluorescence, propionaldehyde/NAD+; 93% of 230 active; shares compounds with NTMT1 inhibitor
Numbers without * were called inactive; ? = inconclusive; nt = no result shown; [ ] = remark or other dose. Calls come from the whole dose curve; as a rule, active = well fitted curve in the direction sought with a large enough effect; inconclusive = small, poorly fitted or top-dose-only effect, or another doubt; inactive = no such curve, though single readings can be large; an effect the other way counts as inactive or inconclusive.

SMILES	NTMT1 inhibitor	FH mod	others
O=C([C@@H](Cc1ccc(O[S+](=O)([O-])c2ccccn2)cc1)N[S+](=O)([O-])c1cccc2cccnc12)N1CCN(c2ccccc2)CC1	3%	nt
O=C(NCCN1CCN(c2cccc3c2OCCO3)CC1)c1ccc(F)cc1	2%[57.5 µM]	3%
CN(CC1CCCCO1)c1ncnc2ccc(-c3ccc4c(c3)OCO4)cc12 (configuration not stated)	nt	nt	CLK4 KinaseGlo=0.073µM*
CN(CC(=O)O)c1ncnc2ccc(-c3ccc4c(c3)OCO4)cc12	-13%[57.5 µM]	nt	CLK4 KinaseGlo=2.3µM*
Cc1nc(CSc2ncnc3ccc(-c4ccc5c(c4)OCO5)cc23)cs1	?	nt	DYRK1A inh=2.6µM*
O=C1CCCC2=C1C(c1[nH]ncc1Cl)N=C(Nc1nc3cc(Br)ccc3o1)N2 (configuration not stated)	-7%[57.5 µM]	nt
C[C@@H]1O[C@@H](O[C@@H]2[C@@H](O[C@@H]3O[C@@H](C)[C@H](O[C@@H]4OC[C@H](O)[C@H](O[C@@H]5OC[C@@H](O)[C@H](O)[C@H]5O)[C@H]4O)[C@@H](O[C@@H]4OC[C@](O)(CO)[C@H]4O)[C@H]3O)[C@H](OC(=O)[C@]34CCC(C)(C)C[C@H]3C3=CCC5[C@@]6(C)C[C@H](O)[C@H](O[C@@H]7O[C@H](CO[C@@H]8OC[C@H](O)[C@H](O)[C@H]8O)[C@@H](O)[C@H](O)[C@H]7O)C(C)(C)C6CC[C@@]5(C)[C@]3(C)C[C@H]4O)OC[C@H]2O)[C@H](O)[C@H](O)[C@H]1O (some centres not stated)	-5%[6.45 µM]	-1%[13.5 µM]
Cc1nc(CN(C)c2ncnc3ccc(-c4ccc5c(c4)OCO5)cc23)cs1	7.9µM*	-9%	DYRK1A inh=0.041µM*
Cc1nc(CN(C)c2ncnc3ccc(-c4ccc5[nH]ncc5c4)cc23)cs1	nt	nt	Sfp PPTase inh=35%[57.1 µM];Sfp gel=-7%;Sfp inh SAR2=21%;hGST A1-1 inh=?;HSD17B4 counter=22µM*;ALDH1A1 counter=15µM*

Screens from PubChem.
